Test results reported in ChEMBL document CHEMBL1961873, “Compounds: GSK PKIS; Assays: Nanosyn kinase panel” (2012).

Experiments:
[1] = target: Ribosomal protein S6 kinase alpha-3 (Homo sapiens) (UniProt P51812); details: at 0.1 µM
[2] = target: Ribosomal protein S6 kinase alpha-3 (Homo sapiens) (UniProt P51812); details: at 1 µM
[3] = target: Ribosomal protein S6 kinase alpha-2 (Homo sapiens) (UniProt Q15349); details: at 0.1 µM
[4] = target: Ribosomal protein S6 kinase alpha-2 (Homo sapiens) (UniProt Q15349); details: at 1 µM
[5] = target: Ribosomal protein S6 kinase alpha-6 (Homo sapiens) (UniProt Q9UK32); details: at 0.1 µM
[6] = target: Ribosomal protein S6 kinase alpha-6 (Homo sapiens) (UniProt Q9UK32); details: at 1 µM
[7] = target: Serine/threonine-protein kinase Sgk1 (Homo sapiens) (UniProt O00141); details: at 0.1 µM
[8] = target: Serine/threonine-protein kinase Sgk1 (Homo sapiens) (UniProt O00141); details: at 1 µM
[9] = target: Serine/threonine-protein kinase Sgk2 (Homo sapiens) (UniProt Q9HBY8); details: at 0.1 µM
[10] = target: Serine/threonine-protein kinase Sgk2 (Homo sapiens) (UniProt Q9HBY8); details: at 1 µM
[11] = target: Serine/threonine-protein kinase Sgk3 (Homo sapiens) (UniProt Q96BR1); details: at 0.1 µM
[12] = target: Serine/threonine-protein kinase Sgk3 (Homo sapiens) (UniProt Q96BR1); details: at 1 µM
[13] = target: 5'-AMP-activated protein kinase catalytic subunit alpha-1 (Homo sapiens) (UniProt Q13131); details: at 0.1 µM
[14] = target: 5'-AMP-activated protein kinase catalytic subunit alpha-1 (Homo sapiens) (UniProt Q13131); details: at 1 µM
[15] = target: 5'-AMP-activated protein kinase catalytic subunit alpha-2 (Homo sapiens) (UniProt P54646); details: at 0.1 µM
[16] = target: 5'-AMP-activated protein kinase catalytic subunit alpha-2 (Homo sapiens) (UniProt P54646); details: at 1 µM
[17] = target: NUAK family SNF1-like kinase 1 (Homo sapiens) (UniProt O60285); details: at 0.1 µM
[18] = target: NUAK family SNF1-like kinase 1 (Homo sapiens) (UniProt O60285); details: at 1 µM
[19] = target: Serine/threonine-protein kinase BRSK1 (Homo sapiens) (UniProt Q8TDC3); details: at 0.1 µM
[20] = target: Serine/threonine-protein kinase BRSK1 (Homo sapiens) (UniProt Q8TDC3); details: at 1 µM
[21] = target: Serine/threonine-protein kinase BRSK2 (Homo sapiens) (UniProt Q8IWQ3); details: at 0.1 µM
[22] = target: Serine/threonine-protein kinase BRSK2 (Homo sapiens) (UniProt Q8IWQ3); details: at 1 µM
[23] = target: Calcium/calmodulin-dependent protein kinase type 1D (Homo sapiens) (UniProt Q8IU85); details: at 0.1 µM
[24] = target: Calcium/calmodulin-dependent protein kinase type 1D (Homo sapiens) (UniProt Q8IU85); details: at 1 µM
[25] = target: Calcium/calmodulin-dependent protein kinase type II subunit alpha (Homo sapiens) (UniProt Q9UQM7); details: at 0.1 µM
[26] = target: Calcium/calmodulin-dependent protein kinase type II subunit alpha (Homo sapiens) (UniProt Q9UQM7); details: at 1 µM
[27] = target: Calcium/calmodulin-dependent protein kinase type II subunit delta (Homo sapiens) (UniProt Q13557); details: at 0.1 µM
[28] = target: Calcium/calmodulin-dependent protein kinase type II subunit delta (Homo sapiens) (UniProt Q13557); details: at 1 µM
[29] = target: Calcium/calmodulin-dependent protein kinase type IV (Homo sapiens) (UniProt Q16566); details: at 0.1 µM
[30] = target: Calcium/calmodulin-dependent protein kinase type IV (Homo sapiens) (UniProt Q16566); details: at 1 µM
[31] = target: Serine/threonine-protein kinase Chk1 (Homo sapiens) (UniProt O14757); details: at 0.1 µM
[32] = target: Serine/threonine-protein kinase Chk1 (Homo sapiens) (UniProt O14757); details: at 1 µM
[33] = target: Serine/threonine-protein kinase Chk2 (Homo sapiens) (UniProt O96017); details: at 0.1 µM
[34] = target: Serine/threonine-protein kinase Chk2 (Homo sapiens) (UniProt O96017); details: at 1 µM
[35] = target: Death-associated protein kinase 1 (Homo sapiens) (UniProt P53355); details: at 0.1 µM
[36] = target: Death-associated protein kinase 1 (Homo sapiens) (UniProt P53355); details: at 1 µM
[37] = target: Serine/threonine-protein kinase DCLK2 (Homo sapiens) (UniProt Q8N568); details: at 0.1 µM
[38] = target: Serine/threonine-protein kinase DCLK2 (Homo sapiens) (UniProt Q8N568); details: at 1 µM
[39] = target: MAP kinase-activated protein kinase 2 (Homo sapiens) (UniProt P49137); details: at 0.1 µM
[40] = target: MAP kinase-activated protein kinase 2 (Homo sapiens) (UniProt P49137); details: at 1 µM
[41] = target: MAP kinase-activated protein kinase 3 (Homo sapiens) (UniProt Q16644); details: at 0.1 µM
[42] = target: MAP kinase-activated protein kinase 3 (Homo sapiens) (UniProt Q16644); details: at 1 µM
[43] = target: Serine/threonine-protein kinase MARK1 (Homo sapiens) (UniProt Q9P0L2); details: at 0.1 µM
[44] = target: Serine/threonine-protein kinase MARK1 (Homo sapiens) (UniProt Q9P0L2); details: at 1 µM
[45] = target: MAP/microtubule affinity-regulating kinase 3 (Homo sapiens) (UniProt P27448); details: at 0.1 µM
[46] = target: MAP/microtubule affinity-regulating kinase 3 (Homo sapiens) (UniProt P27448); details: at 1 µM
[47] = target: MAP/microtubule affinity-regulating kinase 4 (Homo sapiens) (UniProt Q96L34); details: at 0.1 µM
[48] = target: MAP/microtubule affinity-regulating kinase 4 (Homo sapiens) (UniProt Q96L34); details: at 1 µM
[49] = target: Maternal embryonic leucine zipper kinase (Homo sapiens) (UniProt Q14680); details: at 0.1 µM
[50] = target: Maternal embryonic leucine zipper kinase (Homo sapiens) (UniProt Q14680); details: at 1 µM
[51] = target: MAP kinase-interacting serine/threonine-protein kinase 1 (Homo sapiens) (UniProt Q9BUB5); details: at 0.1 µM
[52] = target: MAP kinase-interacting serine/threonine-protein kinase 1 (Homo sapiens) (UniProt Q9BUB5); details: at 1 µM
[53] = target: MAP kinase-interacting serine/threonine-protein kinase 2 (Homo sapiens) (UniProt Q9HBH9); details: at 0.1 µM
[54] = target: MAP kinase-interacting serine/threonine-protein kinase 2 (Homo sapiens) (UniProt Q9HBH9); details: at 1 µM
[55] = target: Serine/threonine-protein kinase MARK2 (Homo sapiens) (UniProt Q7KZI7); details: at 0.1 µM
[56] = target: Serine/threonine-protein kinase MARK2 (Homo sapiens) (UniProt Q7KZI7); details: at 1 µM

Chain of MAP/microtubule affinity-regulating kinase 4 (Homo sapiens) (Q96L34 whole entry): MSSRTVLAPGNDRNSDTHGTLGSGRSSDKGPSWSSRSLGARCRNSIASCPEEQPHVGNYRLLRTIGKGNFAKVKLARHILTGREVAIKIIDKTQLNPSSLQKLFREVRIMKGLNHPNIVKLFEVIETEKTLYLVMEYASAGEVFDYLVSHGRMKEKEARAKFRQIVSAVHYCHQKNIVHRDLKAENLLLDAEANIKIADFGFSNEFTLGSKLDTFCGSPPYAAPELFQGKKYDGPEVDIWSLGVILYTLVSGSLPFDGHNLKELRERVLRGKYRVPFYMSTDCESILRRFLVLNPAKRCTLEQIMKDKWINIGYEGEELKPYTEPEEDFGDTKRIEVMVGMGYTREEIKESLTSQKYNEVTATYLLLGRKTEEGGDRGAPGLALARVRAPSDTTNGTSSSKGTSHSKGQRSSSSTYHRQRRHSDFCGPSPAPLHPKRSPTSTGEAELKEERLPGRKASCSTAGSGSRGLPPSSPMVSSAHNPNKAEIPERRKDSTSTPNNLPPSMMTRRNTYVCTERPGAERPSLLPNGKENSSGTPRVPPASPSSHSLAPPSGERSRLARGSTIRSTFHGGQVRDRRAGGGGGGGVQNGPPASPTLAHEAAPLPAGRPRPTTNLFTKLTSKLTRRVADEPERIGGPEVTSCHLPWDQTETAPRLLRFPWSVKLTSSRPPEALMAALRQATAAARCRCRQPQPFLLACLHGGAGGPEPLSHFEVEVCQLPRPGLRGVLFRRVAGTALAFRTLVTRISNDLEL
Chain of Serine/threonine-protein kinase Sgk1 (Homo sapiens) (O00141 whole entry): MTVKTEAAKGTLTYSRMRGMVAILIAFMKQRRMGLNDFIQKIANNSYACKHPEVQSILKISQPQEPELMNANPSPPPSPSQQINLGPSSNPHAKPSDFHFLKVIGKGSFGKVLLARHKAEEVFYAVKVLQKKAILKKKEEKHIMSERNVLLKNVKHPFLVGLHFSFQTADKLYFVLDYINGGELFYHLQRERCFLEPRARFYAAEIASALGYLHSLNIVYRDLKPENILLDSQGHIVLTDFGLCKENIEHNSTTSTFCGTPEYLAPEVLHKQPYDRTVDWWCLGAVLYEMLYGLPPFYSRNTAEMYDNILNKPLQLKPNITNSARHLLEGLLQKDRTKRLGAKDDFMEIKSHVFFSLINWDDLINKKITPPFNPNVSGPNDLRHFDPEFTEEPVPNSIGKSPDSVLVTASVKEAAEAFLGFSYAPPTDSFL
Chain of MAP kinase-interacting serine/threonine-protein kinase 1 (Homo sapiens) (Q9BUB5 whole entry, looked up): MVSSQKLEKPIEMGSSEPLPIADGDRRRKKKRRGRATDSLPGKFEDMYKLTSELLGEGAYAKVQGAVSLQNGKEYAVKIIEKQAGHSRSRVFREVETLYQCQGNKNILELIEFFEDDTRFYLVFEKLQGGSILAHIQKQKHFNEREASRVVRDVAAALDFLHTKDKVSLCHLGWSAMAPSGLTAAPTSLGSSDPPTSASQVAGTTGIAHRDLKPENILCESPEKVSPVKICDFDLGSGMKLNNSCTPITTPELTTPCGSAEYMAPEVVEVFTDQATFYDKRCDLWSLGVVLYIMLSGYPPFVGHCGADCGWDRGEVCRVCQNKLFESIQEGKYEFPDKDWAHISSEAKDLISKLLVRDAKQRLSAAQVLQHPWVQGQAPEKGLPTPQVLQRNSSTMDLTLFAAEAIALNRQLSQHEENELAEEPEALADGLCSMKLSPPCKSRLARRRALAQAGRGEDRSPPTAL
Chain of Calcium/calmodulin-dependent protein kinase type II subunit alpha (Homo sapiens) (Q9UQM7 whole entry): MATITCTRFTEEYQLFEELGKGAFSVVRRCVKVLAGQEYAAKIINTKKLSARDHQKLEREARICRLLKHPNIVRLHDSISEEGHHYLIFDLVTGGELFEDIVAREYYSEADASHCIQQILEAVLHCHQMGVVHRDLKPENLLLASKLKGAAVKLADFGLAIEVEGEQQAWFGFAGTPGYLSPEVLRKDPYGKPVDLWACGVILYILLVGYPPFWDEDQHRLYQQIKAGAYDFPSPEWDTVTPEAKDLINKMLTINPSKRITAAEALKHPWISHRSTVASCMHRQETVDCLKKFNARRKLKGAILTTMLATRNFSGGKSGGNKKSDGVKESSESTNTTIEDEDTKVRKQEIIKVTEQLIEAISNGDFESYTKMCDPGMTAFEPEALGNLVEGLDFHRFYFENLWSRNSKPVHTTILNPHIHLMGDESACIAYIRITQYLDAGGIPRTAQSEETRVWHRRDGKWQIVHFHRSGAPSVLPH
Chain of Death-associated protein kinase 1 (Homo sapiens) (P53355 whole entry, looked up): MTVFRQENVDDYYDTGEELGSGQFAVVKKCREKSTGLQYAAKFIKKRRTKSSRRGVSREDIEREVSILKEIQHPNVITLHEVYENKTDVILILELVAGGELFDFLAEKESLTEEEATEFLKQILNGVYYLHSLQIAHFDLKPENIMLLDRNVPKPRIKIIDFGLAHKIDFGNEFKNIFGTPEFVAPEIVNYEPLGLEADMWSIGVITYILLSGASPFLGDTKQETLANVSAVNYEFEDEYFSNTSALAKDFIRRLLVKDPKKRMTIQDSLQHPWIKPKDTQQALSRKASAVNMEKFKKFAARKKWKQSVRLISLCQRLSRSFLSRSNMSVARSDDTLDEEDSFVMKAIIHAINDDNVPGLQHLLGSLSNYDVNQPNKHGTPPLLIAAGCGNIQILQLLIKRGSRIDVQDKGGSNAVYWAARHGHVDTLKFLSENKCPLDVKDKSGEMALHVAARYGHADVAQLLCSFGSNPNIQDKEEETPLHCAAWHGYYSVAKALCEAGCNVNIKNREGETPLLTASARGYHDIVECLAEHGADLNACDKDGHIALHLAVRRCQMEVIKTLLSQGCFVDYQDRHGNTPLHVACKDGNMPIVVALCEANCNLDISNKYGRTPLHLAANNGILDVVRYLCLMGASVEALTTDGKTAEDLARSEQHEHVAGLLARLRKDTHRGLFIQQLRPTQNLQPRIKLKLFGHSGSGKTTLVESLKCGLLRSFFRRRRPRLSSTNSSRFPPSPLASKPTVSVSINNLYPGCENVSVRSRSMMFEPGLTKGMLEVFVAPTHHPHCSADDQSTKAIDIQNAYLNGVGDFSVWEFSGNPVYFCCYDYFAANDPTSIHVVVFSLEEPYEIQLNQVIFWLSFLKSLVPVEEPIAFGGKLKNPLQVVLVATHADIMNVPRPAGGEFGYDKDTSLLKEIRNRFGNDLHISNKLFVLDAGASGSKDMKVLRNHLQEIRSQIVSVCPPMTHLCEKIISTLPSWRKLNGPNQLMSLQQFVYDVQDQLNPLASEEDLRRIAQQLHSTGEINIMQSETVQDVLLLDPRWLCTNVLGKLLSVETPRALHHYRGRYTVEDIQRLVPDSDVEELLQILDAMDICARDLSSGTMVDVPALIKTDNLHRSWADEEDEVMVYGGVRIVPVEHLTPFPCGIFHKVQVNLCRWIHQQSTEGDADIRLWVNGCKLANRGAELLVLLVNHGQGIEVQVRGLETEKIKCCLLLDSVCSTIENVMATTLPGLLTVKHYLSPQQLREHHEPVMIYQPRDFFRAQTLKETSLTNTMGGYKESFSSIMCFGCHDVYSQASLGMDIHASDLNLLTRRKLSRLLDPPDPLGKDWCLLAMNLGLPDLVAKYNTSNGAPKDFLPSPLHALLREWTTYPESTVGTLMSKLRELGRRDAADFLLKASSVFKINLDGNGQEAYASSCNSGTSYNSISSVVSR
Chain of MAP/microtubule affinity-regulating kinase 3 (Homo sapiens) (P27448 whole entry, looked up): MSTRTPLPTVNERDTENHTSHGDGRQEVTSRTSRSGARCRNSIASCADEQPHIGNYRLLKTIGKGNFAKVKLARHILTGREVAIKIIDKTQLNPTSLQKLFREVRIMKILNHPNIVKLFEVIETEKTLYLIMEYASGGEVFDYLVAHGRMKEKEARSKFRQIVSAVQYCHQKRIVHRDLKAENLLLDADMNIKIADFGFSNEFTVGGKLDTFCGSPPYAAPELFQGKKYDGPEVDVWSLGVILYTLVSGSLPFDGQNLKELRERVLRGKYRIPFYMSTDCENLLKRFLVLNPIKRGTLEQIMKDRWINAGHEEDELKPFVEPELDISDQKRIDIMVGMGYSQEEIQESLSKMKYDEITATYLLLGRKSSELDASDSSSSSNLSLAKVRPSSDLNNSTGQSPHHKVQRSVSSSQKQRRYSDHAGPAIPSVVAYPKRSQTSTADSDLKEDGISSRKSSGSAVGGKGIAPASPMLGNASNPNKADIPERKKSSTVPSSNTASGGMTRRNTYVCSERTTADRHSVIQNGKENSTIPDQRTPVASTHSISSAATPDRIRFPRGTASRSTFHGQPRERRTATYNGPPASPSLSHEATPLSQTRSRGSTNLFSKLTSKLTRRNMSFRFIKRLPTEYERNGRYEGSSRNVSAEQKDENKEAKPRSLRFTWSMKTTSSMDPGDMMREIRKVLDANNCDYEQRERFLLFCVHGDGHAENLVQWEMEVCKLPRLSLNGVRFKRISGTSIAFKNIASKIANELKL
Chain of Serine/threonine-protein kinase DCLK2 (Homo sapiens) (Q8N568 whole entry): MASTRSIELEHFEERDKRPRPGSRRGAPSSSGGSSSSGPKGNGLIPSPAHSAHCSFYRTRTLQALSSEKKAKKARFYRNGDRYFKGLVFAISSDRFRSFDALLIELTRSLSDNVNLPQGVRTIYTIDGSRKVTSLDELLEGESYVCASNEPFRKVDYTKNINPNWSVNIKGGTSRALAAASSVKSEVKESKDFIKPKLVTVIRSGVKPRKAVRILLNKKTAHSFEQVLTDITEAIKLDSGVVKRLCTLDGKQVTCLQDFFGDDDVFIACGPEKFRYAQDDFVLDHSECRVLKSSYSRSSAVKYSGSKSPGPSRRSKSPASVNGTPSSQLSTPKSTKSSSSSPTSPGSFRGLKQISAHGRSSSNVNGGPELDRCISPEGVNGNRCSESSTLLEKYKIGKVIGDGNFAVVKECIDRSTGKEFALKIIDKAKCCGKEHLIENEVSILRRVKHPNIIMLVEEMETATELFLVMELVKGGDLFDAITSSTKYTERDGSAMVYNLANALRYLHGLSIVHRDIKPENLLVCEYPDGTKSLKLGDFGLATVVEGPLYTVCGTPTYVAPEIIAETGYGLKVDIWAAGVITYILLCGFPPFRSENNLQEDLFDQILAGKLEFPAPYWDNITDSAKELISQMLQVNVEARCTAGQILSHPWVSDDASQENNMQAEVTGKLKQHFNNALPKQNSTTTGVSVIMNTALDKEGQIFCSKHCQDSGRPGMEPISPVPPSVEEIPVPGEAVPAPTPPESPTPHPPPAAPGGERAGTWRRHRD

**Q.** Which inhibition [1] does the source give for `CNC(=O)Oc1cc(C)c(/C=C/c2cncc(C(=O)NC)c2)c(C)c1` here?
**A.** 1.05%

**Q.** And the inhibition [2]?
**A.** 3.39%

**Q.** And the inhibition [3]?
**A.** 1.4%

**Q.** What about the inhibition [4] of the same compound?
**A.** 3.44%

**Q.** What about the inhibition [5] of the same compound?
**A.** 1.15%

**Q.** And the inhibition [6]?
**A.** 2.66%

**Q.** What about the inhibition [7] of the same compound?
**A.** 3.01%

**Q.** And the inhibition [8]?
**A.** 0.19%

**Q.** And the inhibition [9]?
**A.** 1.73%

**Q.** And the inhibition [10]?
**A.** 0.22%

**Q.** What about the inhibition [11] of the same compound?
**A.** 1.34%

**Q.** What about the inhibition [12] of the same compound?
**A.** 0.65%

**Q.** What about the inhibition [13] of the same compound?
**A.** 2.14%

**Q.** What about the inhibition [14] of the same compound?
**A.** 0.11%

**Q.** And the inhibition [15]?
**A.** -0.38%

**Q.** And the inhibition [16]?
**A.** 2.44%

**Q.** And the inhibition [17]?
**A.** -1.06%

**Q.** What about the inhibition [18] of the same compound?
**A.** 4.07%

**Q.** And the inhibition [19]?
**A.** 2.89%

**Q.** What about the inhibition [20] of the same compound?
**A.** 12%

**Q.** What about the inhibition [21] of the same compound?
**A.** 1.79%

**Q.** And the inhibition [22]?
**A.** 7.68%

**Q.** And the inhibition [23]?
**A.** 0.95%

**Q.** What about the inhibition [24] of the same compound?
**A.** 2.36%

**Q.** And the inhibition [25]?
**A.** 3.17%

**Q.** And the inhibition [26]?
**A.** 4.72%

**Q.** And the inhibition [27]?
**A.** 4.03%

**Q.** What about the inhibition [28] of the same compound?
**A.** 5.12%

**Q.** And the inhibition [29]?
**A.** 1.23%

**Q.** And the inhibition [30]?
**A.** 0.1%

**Q.** And the inhibition [31]?
**A.** -2.68%

**Q.** And the inhibition [32]?
**A.** -3.25%

**Q.** What about the inhibition [33] of the same compound?
**A.** -3.08%

**Q.** And the inhibition [34]?
**A.** 0.64%

**Q.** What about the inhibition [35] of the same compound?
**A.** -4.67%

**Q.** What about the inhibition [36] of the same compound?
**A.** -3.09%

**Q.** What about the inhibition [37] of the same compound?
**A.** 1.08%

**Q.** What about the inhibition [38] of the same compound?
**A.** -1.11%

**Q.** And the inhibition [39]?
**A.** -2.03%

**Q.** And the inhibition [40]?
**A.** -2.01%

**Q.** And the inhibition [41]?
**A.** -3.36%

**Q.** And the inhibition [42]?
**A.** -4.16%

**Q.** And the inhibition [43]?
**A.** 1.32%

**Q.** What about the inhibition [44] of the same compound?
**A.** 0.49%

**Q.** What about the inhibition [45] of the same compound?
**A.** 3.32%

**Q.** And the inhibition [46]?
**A.** 5.19%

**Q.** What about the inhibition [47] of the same compound?
**A.** 0.21%

**Q.** What about the inhibition [48] of the same compound?
**A.** 0.46%

**Q.** And the inhibition [49]?
**A.** 1.41%

**Q.** And the inhibition [50]?
**A.** 3.48%

**Q.** What about the inhibition [51] of the same compound?
**A.** 5.31%

**Q.** What about the inhibition [52] of the same compound?
**A.** 30.7%

**Q.** And the inhibition [53]?
**A.** 3.17%

**Q.** And the inhibition [54]?
**A.** 25.1%

**Q.** What about the inhibition [55] of the same compound?
**A.** -0.87%

**Q.** What about the inhibition [56] of the same compound?
**A.** 0.31%
